Compounds with a hit are over-represented: about 27% of the library has one in this group of screens.
CYP2C9 inhib – blockers of cytochrome P450 2C9 activity – biochemical, luminescence, ADME assay, primary screen; CYP2C9 Supersomes, luciferin-H conversion; 20% of 96,000 active; P11712; AID 777, 2007; inhibition, % at 5 µM;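 active = blocking of liver enzyme CYP2C9 beyond about 50% at 5 µM, limit read from the data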
CYP2C19 activ – human CYP2C19 activators, primary screen, biochemical, luminescence. Cytochrome P450 2C19 (Homo sapiens), P33261. 96,000 tested, under 10 active. activation factor at 5 µM. recombinant CYP2C19, luciferin-H EGE luminescence; stronger effect = higher value; 0 = fully inhibited enzyme, 1 = untreated enzyme;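 active = activation factor of at least 2 at 5 µM in the primary screen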
CYP2C19 inh – blockers of cytochrome P450 2C19 activity – biochemical, luminescence, ADME assay, primary screen. CYP2C19 Supersomes, luciferin-H EGE luminescence, 30 min. inhibition, % at 5 µM. 21% of 96,000 active;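 active = CYP2C19 inhibition above a set limit at 5 µM in the primary screen, cut at about 50% in these data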
CYP2C9 activ – human CYP2C9 activators, primary screen, biochemical, luminescence; activation factor at 5 µM; recombinant CYP2C9, luciferin-H conversion; stronger effect = higher value; factor 1 = untreated enzyme, 0 = blocked; Cytochrome P450 2C9 (Homo sapiens), P11712; 1.4% of 96,000 active;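 active = activation factor of 2 or more for CYP2C9 at a 5 µM dose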
EphB4 antag – EphB4-ephrin-B2 interaction antagonists, primary screen, biochemical, TNYL-RAW peptide probe, fluorescence polarization. 0.15% of 97,000 active. inhibition, % at 7 µM. EphB4 LBD / TNYL-RAW-Alexa532 peptide. Ephrin type-B receptor 4 (Homo sapiens), P54760. AID 720, 2007;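 active = inhibition above the screen-wide mean inhibition plus 3 SD, cut at about 15% in these data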
Target sequence (P54760 whole entry, looked up, the tested form may be a part): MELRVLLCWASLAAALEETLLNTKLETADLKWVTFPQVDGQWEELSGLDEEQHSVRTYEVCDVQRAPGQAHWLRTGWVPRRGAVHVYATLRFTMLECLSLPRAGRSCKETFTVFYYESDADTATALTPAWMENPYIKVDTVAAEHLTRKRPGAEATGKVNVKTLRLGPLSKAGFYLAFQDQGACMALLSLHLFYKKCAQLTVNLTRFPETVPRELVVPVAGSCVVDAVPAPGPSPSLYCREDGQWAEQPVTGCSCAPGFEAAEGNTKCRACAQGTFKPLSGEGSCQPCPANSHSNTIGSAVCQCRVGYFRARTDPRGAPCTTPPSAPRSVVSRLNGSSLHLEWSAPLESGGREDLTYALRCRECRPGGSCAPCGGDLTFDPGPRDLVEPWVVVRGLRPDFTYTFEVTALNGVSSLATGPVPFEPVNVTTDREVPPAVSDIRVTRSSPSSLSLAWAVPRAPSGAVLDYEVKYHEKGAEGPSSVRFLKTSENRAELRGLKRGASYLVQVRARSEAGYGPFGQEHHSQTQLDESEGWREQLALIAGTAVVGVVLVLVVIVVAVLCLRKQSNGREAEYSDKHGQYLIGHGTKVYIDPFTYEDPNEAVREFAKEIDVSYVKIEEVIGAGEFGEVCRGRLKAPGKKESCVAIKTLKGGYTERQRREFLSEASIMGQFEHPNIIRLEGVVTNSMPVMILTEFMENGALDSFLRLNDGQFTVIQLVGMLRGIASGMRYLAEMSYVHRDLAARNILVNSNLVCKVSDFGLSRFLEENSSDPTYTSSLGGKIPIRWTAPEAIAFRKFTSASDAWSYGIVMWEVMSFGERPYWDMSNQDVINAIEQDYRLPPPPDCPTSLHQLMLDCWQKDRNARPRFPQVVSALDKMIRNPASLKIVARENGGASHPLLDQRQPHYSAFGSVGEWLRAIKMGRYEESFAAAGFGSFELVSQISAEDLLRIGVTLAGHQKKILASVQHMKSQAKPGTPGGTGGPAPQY
Hits are given with their value; n = inactive; x = not tested or not shown.

SMILES | CYP2C9 inhib | CYP2C19 activ | CYP2C19 inh | CYP2C9 activ | EphB4 antag
C1=C(c2ccccc2)CCN(c2nc3ccccc3n3cnnc23)C1 | n | n | n | n | n
O=C(CSc1ncnc2c1cnn2CCc1ccccc1)Nc1cccc(C(F)(F)F)c1 | 97.6 | n | 78.4 | n | n
COc1ccc2[nH]c(=O)c3c(c2c1)OC(C)(C)C=C3 | n | n | n | n | n
COc1ccc(N2C(=O)c3ccccc3NC2c2ccc(OC)c(CSc3ccccn3)c2)cc1 (stereo unspecified) | 58 | n | n | n | n
CC(C)C1C(=O)NC(=S)N1S(=O)(=O)c1ccc(C(C)(C)C)cc1 (stereo unspecified) | n | n | n | n | n
O=C(Nc1cccc2nsnc12)c1ccc2c(c1)OCO2 | n | n | n | n | n
Cn1c(SCC(=O)Nc2ccc3c(c2)oc2ccccc23)nnc1-c1ccccc1 | n | n | n | n | n
Cc1ccc(C(=O)c2ccc([N+](=O)[O-])cc2)c(C)c1 | 59.9 | n | 82.1 | n | n
Cc1cc2c(=O)n(CC(=O)NCC(=O)N3CCN(Cc4ccccc4)CC3)cnc2s1 | 51.8 | n | n | n | x
Cc1ccnc(N2CCN(c3c4c(c(C#N)c5nc6ccccc6n35)CCC4)CC2)c1 | x | x | x | x | n
Cc1ccc(C)c(CN2C(=O)C3(OCCCO3)c3ccccc32)c1 | 72 | n | 52 | n | n
Cc1cc(C)c2cc(CN(Cc3cccnc3)C(=O)c3ccc(F)cc3)c(Cl)nc2c1 | n | n | 52 | n | n
Cc1cc(Cl)c(S(=O)(=O)NC(C(=O)O)C(C)C)cc1OCC(=O)NC1CCCCC1 (stereo unspecified) | n | n | n | n | n
NC(=O)C1CC(=O)N(Cc2ccc3c(c2)OCO3)C(=Nc2ccccc2)S1 (stereo unspecified) | 51.7 | n | 95.9 | n | n
Cc1ccc2nc(SCC(=O)Nc3ccc4c(c3)OCCO4)[nH]c2c1 | 83 | n | n | n | n
CC(NC(=O)c1ccc(N(C)C)cc1)C(c1cccs1)N1CCN(C)CC1 (stereo unspecified) | n | n | n | n | n
O=C(NC(=S)Nc1cc(C(F)(F)F)ccc1Cl)c1ccccc1 | n | n | n | n | n
CCn1c(SCC(=O)Nc2ccc(N3CCOCC3)cc2)nnc1-c1ccc(OC)cc1 | n | n | n | n | n
N#Cc1nc(COc2ccccc2)oc1N1CCN(Cc2ccccc2)CC1 | 93 | n | 78 | n | n
O=C(c1ccco1)N1CCN(C(=O)c2cccs2)CC1 | n | n | 51.9 | n | n
COc1ccc(OC)c(C2=NOC(C(=O)Nc3cccc(C(C)=O)c3)C2)c1 (stereo unspecified) | n | n | 52 | 2.3 | n
CC(=O)OC1COC(n2ccc3ccccc32)C(OC(C)=O)C1OC(C)=O (stereo unspecified) | n | n | 67 | n | n
O=C(Cn1c(=O)oc2cc(S(=O)(=O)N3CCc4ccccc43)ccc21)N1CCCCC1 | n | n | n | n | n
N#Cc1c(-c2ccccc2)ccn(Cc2ccccc2Cl)c1=O | n | n | 54 | n | n
Cn1cc(C(=O)c2ccccc2)cc1-c1nc2ccccc2n1C | 72.8 | n | 82.7 | n | n
SMILES | CYP2C9 inhib | CYP2C19 activ | CYP2C19 inh | CYP2C9 activ | EphB4 antag
Cc1cc(C(=O)NCc2cccs2)c(C)o1 | n | n | 50.4 | n | n
O=C1/C(=C/c2cccs2)N=C(c2cccs2)N1Nc1ccccc1 | 93 | n | n | n | n
COc1cc(NC(=O)C2CCCN(S(=O)(=O)c3cnc[nH]3)C2)cc(OC)c1 (stereo unspecified) | 88.4 | n | n | n | n
CCCCCOC(=O)C1[C@H]2C(=O)N(c3ccccc3CC)C[C@]23C=C[C@H]1O3 (stereo partly specified) | n | n | n | n | n
Cc1ccc(-c2csc(=S)n2CC(=O)OCC(=O)NCc2ccco2)cc1 | 56 | n | n | n | n
CCCCCOc1ccc(CSc2ncn[nH]2)cc1 | x | x | x | x | n
COCCNC(=O)CSc1nc2cc3c(cc2c(=O)n1Cc1ccco1)OCO3 | 53.3 | n | 93.3 | n | n
COc1ccccc1C1C2=C(N=C3SCC(=O)N31)c1ccccc1CC2 (stereo unspecified) | n | n | n | n | n
CCC(CC)C(=O)Nc1cccc(C(=O)NCc2ccco2)c1 | n | n | n | n | n
CNC(=O)CN(c1ccc2c(c1)OCCO2)S(C)(=O)=O | n | n | n | n | n
Cc1cc(OC(=O)c2cccs2)ccc1C(C)C | n | n | n | n | n
CN1CCC(N2CCN(c3cccc(C(F)(F)F)c3)CC2)CC1 | n | n | n | n | n
Cc1ccc(S(=O)(=O)Nc2nc3ccc(S(=O)(=O)N4CCCC4)cc3s2)cc1 | 98.0 | n | n | n | n
CCc1nc(C)cn1S(=O)(=O)c1cc(C)c(OC)cc1C | n | n | 61.9 | n | n
CCN1CCN(CCNC(=O)CSCc2nc(-c3ccc(OC)c(OC)c3)oc2C)CC1 | n | n | n | n | n
C(/CCc1ccccc1)=N\n1cnnc1 | x | x | x | x | n
CN(C)CCNc1oc(COc2cccc(Cl)c2)nc1C#N | n | n | n | n | n
CCc1c(-c2ccccc2)nc2nc(C)c(C)nn12 | n | n | n | n | n
Cc1c(CCO)c(=O)n(C)n1C(=O)c1ccc(F)cc1 | n | n | n | n | n
CCOC(=O)COn1c(=O)c(-c2ccco2)[n+]([O-])c2ccccc21 | n | n | n | n | n
COc1ccc(N(CC(=O)N2CCN(C)CC2)S(C)(=O)=O)cc1OC | n | n | n | n | n
O=C(CSCSCC(=O)Nc1ccc2c(c1)OCO2)Nc1ccc2c(c1)OCO2 | 80 | n | n | n | n
CCOC(=O)COc1ccc(S(=O)(=O)NCc2ccco2)cc1 | n | n | 73 | n | n
COCCCn1c(SCc2ccc(OC)cc2)nc2cc(OC)c(OC)cc2c1=N | 72 | n | 55 | n | n
Cc1onc(-c2c(F)cccc2Cl)c1C(=O)OCN1C(=O)c2ccccc2C1=O | n | n | 55.6 | n | x
SMILES | CYP2C9 inhib | CYP2C19 activ | CYP2C19 inh | CYP2C9 activ | EphB4 antag
COc1cc(C2CC(=O)N3CN(Cc4ccco4)CSC3=C2C#N)ccc1OCc1ccccc1 (stereo unspecified) | 83 | n | n | n | n
N#Cc1nc(-c2cccs2)oc1N1CCN(Cc2ccccc2)CC1 | n | n | n | n | n
CN1C(=S)SC(C)(C)C1/[N+]([O-])=C/c1cccnc1 (stereo unspecified) | n | n | n | n | n
O=C(NCCCNC(=O)c1cccs1)c1cccs1 | n | n | n | n | n
CCOC(=O)C1CCCN(C(=O)Cn2cccc2C(=O)c2ccccc2)C1 (stereo unspecified) | n | n | n | n | n
COc1ccc(S(=O)(=O)N2CCCC2C(=O)Nc2nc3c(s2)CCCC3)cc1 (stereo unspecified) | 80.1 | n | n | n | n
O=C(Nc1cccc2c1CCCC2)C1CCN(c2nnnn2-c2ccccc2)CC1 | n | n | n | n | n
Cc1cccc(CSC2=NCCN2C(=O)c2ccco2)c1 | n | n | n | n | n
Nc1[nH]nc2nc(NCc3ccccc3)c3c(c12)CCN(Cc1ccccc1)C3 | n | n | n | n | x
CC1Cc2ccccc2N1C(=O)c1ccc2snnc2c1 (stereo unspecified) | n | n | 81 | n | n
CCn1c(SCC(=O)c2ccc(Cl)cc2)nnc1-c1ccoc1C | n | n | 66 | n | n

Source: PubChem BioAssay (several laboratories)
